Bioassay records (PubChem BioAssay)
In the library only some 0.96% were active in any assay of this set; here they are far more common.
TRPML1 blocker: qHTS for Inhibitors of the Human Mucolipin Transient Receptor Potential 1 (TRPML1); Mucolipin-1 (Homo sapiens), Q9GZU1; TRPML1-inducible cells, Ca2+ dye fluorescence, FDSS; active compounds read low; inhibition of EC80 agonist-evoked calcium signal; activity change, negative = inhibition, % (no concentration beside the values); actives 0.02% (n = 390,000); in the data active = activity change below about -50%; inconclusive = between about -30% and that limit;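 also: stimulus is agonist 54-4 at its EC80 concentration; % is scaled to controls: 0 for no effect and ±100 for the full control effect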
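Calcium fluorescence in TRPML1-DL cells induced overnight with Tet: a 110 s read after compound pin addition, then a 110 s antagonist read after challenge with 54-4 at 4 uM final (EC80).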
TRHR enhancer-1: qHTS for Small Molecule Agonists and Allosteric Enhancers of Human TRH Receptor: Primary Screen for Enhancers; TRHR cells, fluo-8 calcium fluorescence, EC20 TRH enhancement; enhancement, % at 2 µM; actives 0.66% (n = 360,000); AID 493056, 2011; in the data active = enhancement above about 30%; also: 0% is about no effect
Target sequence (P34981 whole entry, looked up): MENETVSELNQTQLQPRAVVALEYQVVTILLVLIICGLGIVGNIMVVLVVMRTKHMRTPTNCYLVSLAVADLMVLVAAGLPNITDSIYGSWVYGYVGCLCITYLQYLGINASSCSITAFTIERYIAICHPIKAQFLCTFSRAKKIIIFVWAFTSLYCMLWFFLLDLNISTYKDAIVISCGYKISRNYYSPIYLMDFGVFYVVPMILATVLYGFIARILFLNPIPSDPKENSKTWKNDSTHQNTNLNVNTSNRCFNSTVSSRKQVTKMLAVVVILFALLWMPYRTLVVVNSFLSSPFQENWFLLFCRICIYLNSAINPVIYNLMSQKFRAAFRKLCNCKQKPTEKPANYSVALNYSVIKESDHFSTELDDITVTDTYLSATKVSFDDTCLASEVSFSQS
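Enhancer read-out: after compound pinning and an initial kinetic agonist-mode read, an EC20 of TRH (10 nM final) was injected and fluo-8 calcium signal (Ex 480/Em 530) followed at 1 s/cycle for 100 cycles in TRHR-expressing cells.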
TRPV1 agonist: HTS Assay for Compounds that Act as Agonists of the Vanilloid Receptor 1; Transient receptor potential cation channel subfamily V member 1 (Homo sapiens), Q8NER1; activation, % at 8.33 µM; TRPV1-expressing cells, Fluo-8 calcium influx, agonist mode; AID 540275, 2011; actives 0.19% (n = 320,000); in the data active = activation above about 80%; inconclusive = between about 30% and that limit; also: 0% is about no effect
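Fluo-8 calcium influx in TRPV1-expressing cells, kinetic read (ex 480/em 520 nm). Compound added and read 3 min for agonist activity, followed by capsaicin at EC20 final and 2 min further read for enhancement.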
TRPV1 potentiator: HTS Assay for Compounds that Act as Potentiators of the Vanilloid Receptor 1; TRPV1-expressing cells, Fluo-8 calcium influx, capsaicin EC20 potentiation; potentiation, % at 8.33 µM; actives 0.02% (n = 320,000); in the data active = potentiation above about 80%; inconclusive = between about 30% and that limit; also: 0% is about no effect
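TRPV1-expressing cells were cultured overnight at 35.5C and loaded with Fluo-8 calcium dye for 40 to 90 min at room temperature. After a 10 s baseline, compound was added and calcium influx was read kinetically for 3 min (ex 480/em 520 nm).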
TRHR agonist-1: qHTS for Small Molecule Agonists and Allosteric Enhancers of Human TRH Receptor: Primary Screen for Agonists. activation, % at 2 µM. Thyrotropin-releasing hormone receptor (Homo sapiens), P34981. TRHR cells, calcium flux fluo-8, FDSS agonist mode. actives 0.18% (n = 360,000); in the data active = activation above about 30%; also: 0% is about no effect
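Agonist-mode FDSS calcium read (Ex 480/Em 530, 1 s cycles) in 1536-well TRHR cells with fluo-8 dye, after 10-cycle baseline and 23 nL compound addition; TRH at EC20 (10 nM final) added afterwards for the enhancer phase.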
TRPML1 ag: qHTS for Agonists of the Human Mucolipin Transient Receptor Potential 1 (TRPML1); Mucolipin-1 (Homo sapiens), Q9GZU1; TRPML1-expressing cells, Ca2+ dye fluorescence, FDSS; activation, % (no concentration beside the values); actives 0.12% (n = 410,000); AID 624414, 2012; in the data active = activation above about 50%; inconclusive = mostly about 30% to 49%; also: 0% is about no effect
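TRPML1-DL cells, Tet-induced overnight (~16 h, 37 degrees C), loaded 45-90 min at room temperature with Ca8 no-wash calcium dye plus quencher. FDSS fluorescence: 10 s baseline, compound pin-transfer, 110 s agonist read, then EC80 54-4 (4uM final) and 110 s antagonist read.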
TRHR enhancer-2: qHTS for Small Molecule Agonists and Allosteric Enhancers of Human TRH Receptor: Confirmation Screen for Enhancers; shares compounds with TRHR enhancer-1; TRH receptor cell assay, enhancer confirmation qHTS; activity change, negative = inhibition, % at 46.1 µM; 970 tested, under 10 active;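 also: compound effect scored on response to added TRH at EC20 of 10 nM; 0% is about no effect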
TRHR agonist-2: qHTS for Small Molecule Agonists and Allosteric Enhancers of Human TRH Receptor: Confirmation Screen for Agonists. shares compounds with TRHR enhancer-1. TRHR-expressing cells, agonist activation read-out. Potency, µM (top dose mostly 46.1 µM), for the others: top-dose activation, actives largely listed as activators. actives 8% (n = 970). AID 493078, 2011; also: potency is read from the fitted curve at half-maximal effect; 0% is about no effect; nearly all actives have a fitted effect of over 75% in size
The depositor's hits bear a star; ? = inconclusive; nt = no result given. Unless noted, calls follow the shape of the dose curve; as a rule, active = well fitted curve in the direction sought with a large enough effect; inconclusive = small, poorly fitted or top-dose-only effect, or another doubt; inactive = no such curve, though single readings can be large; an effect the other way counts as inactive or inconclusive.

SMILES | TRPML1 blocker | TRHR enhancer-1 | TRPV1 agonist | TRPV1 potentiator | TRHR agonist-1 | TRPML1 ag | TRHR enhancer-2 | TRHR agonist-2
CCN1C(=O)c2ccccc2S(=O)(=O)c2ccc(C(=O)NC(C)C)cc21 | 10 | 53* | -3 | 8 | 1 | 0 | -3 | 0%
O=C(N/N=C/c1coc2ccccc2c1=O)c1cccc([N+](=O)[O-])c1 | 3 | 61* | 1 | -2 | 0 | -1 | ? | 3%
Cn1c(C(=O)N2CCC(C(N)=O)CC2)cc2cc(Cl)ccc21 | 11 | 57* | 3 | -1 | 0 | 0 | 1 | 2%
CC(C)Cc1ccc(S(=O)(=O)Nc2cccnc2)cc1 | 5 | 58* | 7 | -13 | 0 | 1 | -6 | 1%
Cc1ccccc1OC(C)C(=O)NCCNC(=O)C(C)Oc1ccccc1C (stereo not given) | nt | nt | nt | nt | nt | 0 | nt | nt
COc1ccc(Cl)cc1Nc1ncnc2c1c(-c1ccccc1)cn2-c1ccccc1 | 0 | -16 | nt | nt | -1 | 0 | nt | nt
Cc1cc(=O)oc2c(CN3CCCC3)c(O)c(Cl)cc12 | -16 | 59* | -2 | -14 | -2 | 0 | -12 | 3%
CC(C(=O)N1CC2(C)CC1CC(C)(C)C2)N1C(=O)c2ccccc2C1=O (stereo not given) | 21 | 46* | 16 | -3 | 0 | 0 | -12 | 1%
FC(F)(F)C(F)(F)C(F)(F)c1nc2ccccc2[nH]1 | nt | nt | nt | nt | nt | 1 | nt | nt
CCOC(=O)Cn1nc(C)cc1NC(=O)c1cc(OC)c(OC)c(OC)c1 | -15 | -3 | 3 | 1 | 0 | 0 | nt | nt
Cc1c(O)ccc2cc(S(=O)(=O)c3ccccc3)c(=O)oc12 | 5 | 2 | 15 | 0 | 37* | ? | 1 | 23µM*
COc1ccc(OC)c(/C=C/c2cc3ccccc3cn2)c1 | nt | nt | nt | nt | nt | -1 | nt | nt
O=C(NN1C(=O)/C(=C/c2ccc(O)c(O)c2)SC1=S)c1ccccc1 | -15 | 10 | 3 | ? | 29 | 4 | ? | ?
O=C1CN(C(=O)N[C@@H](Cc2ccccc2)C(=O)N[C@H](C(=O)O)c2ccccc2)c2ccccc2N1 | -3 | 8 | 0 | -8 | 0 | -1 | nt | nt
Cc1ccc(OCc2cc(C(=O)N(C)Cc3cnn(-c4ccccc4C)c3)no2)cn1 | 13 | 43* | 0 | 11 | -1 | 1 | -6 | 0%
CC(=O)Nc1ccc2c(c1)nc(CCNC(=O)c1ccccc1)n2C | 17 | 42* | -3 | -13 | -1 | -1 | 14 | -1%
OC(COc1ccccc1)CN1CCCCCC1 (stereo not given) | -2 | 42* | -1 | 3 | 1 | 0 | ? | 1%
Cc1ccc(N2CCN(C(=O)c3ccccc3)CC2)c(C)c1 | 24 | 0 | ? | 8 | 1 | 2 | nt | nt
Cn1c(CN2CCCC2)nc2cc(NC(=O)c3ccco3)ccc21 | 3 | 55* | 2 | -4 | 0 | 0 | -3 | -1%
N#C/C(=C\c1ccc(N2CCOCC2)o1)C(=O)NCCc1ccccc1 | -18 | 7 | 26 | 9 | 58* | ? | 3 | 18µM*
COc1ccc(-n2c(SC(C)C(=O)N3CCOCC3)nc3ccccc3c2=O)cc1 (stereo not given) | -5 | 6 | ? | -10 | 0 | 0 | nt | nt
Cc1ccc(O)c(C(=O)c2cc(C#N)c(=O)n(Cc3ccccc3)c2)c1 | 26 | -4 | 2 | 5 | 3 | 3 | nt | nt
Clc1ccccc1-c1nnc2sc(-c3ccc(Br)o3)nn12 | -10 | -5 | 29 | -17 | 28 | 2 | -14 | 1%
COc1ccc(S(=O)(=O)N2CCN(c3nc(-c4ccccc4)nc4ccccc34)CC2)cc1 | nt | nt | nt | nt | nt | 0 | nt | nt
O=c1[nH]c2ccc(S(=O)(=O)N3CCN(S(=O)(=O)c4ccc5c(c4)OCCO5)CC3)cc2[nH]c1=O | nt | 4 | nt | nt | -1 | nt | nt | nt
SMILES | TRPML1 blocker | TRHR enhancer-1 | TRPV1 agonist | TRPV1 potentiator | TRHR agonist-1 | TRPML1 ag | TRHR enhancer-2 | TRHR agonist-2
O=[N+]([O-])c1ccc(/C=C/C2=NN(c3ccccc3)C(c3ccco3)C2)o1 (stereo not given) | -6 | -9 | 14 | ? | 40* | 19 | -5 | ?
COc1cc(/C=c2\[nH]c(=O)/c(=C/c3cc(OC)c(OC)c(OC)c3)[nH]c2=O)cc(OC)c1OC | nt | nt | nt | nt | nt | -1 | nt | nt
O=S(=O)(c1cccc(S(=O)(=O)N2CCC(N3CCCCC3)CC2)c1)N1CCOCC1 | nt | 49* | 0 | -4 | 0 | nt | -2 | 1%
Cc1cccc(NS(=O)(=O)c2cc3c4c(c2)CCN4C(=O)CC3)c1C | 49 | 45* | -2 | -12 | 0 | 0 | 7 | -1%
O=C(CN1CCC(C(=O)c2ccc3c(c2)OCCO3)CC1)Nc1ccccc1F | -19 | 48* | 28 | -13 | 0 | 1 | -9 | 1%
CCn1c2ccccc2c2cc(/C=C3/C=Cc4ccccc43)ccc21 | nt | nt | nt | nt | nt | 0 | nt | nt
O/N=C(\Cc1cscn1)c1ccc(O)cc1O | -3 | 17 | 2 | 1 | 0 | -1 | nt | nt
COc1cc2c(cc1OC)/C(=C/c1ccc(N(C)C)cc1)C=C2 | nt | nt | nt | nt | nt | 1 | nt | nt
O=S(=O)(c1ccc2c(c1)OCCO2)N1CCN(S(=O)(=O)c2ccccc2Cl)CC1 | nt | 1 | nt | nt | 0 | nt | nt | nt
COc1cc(OC)c(-c2nn3c(-c4cc(C)[nH]n4)nnc3s2)cc1OC | nt | nt | nt | nt | nt | -1 | nt | nt
Cc1nc([N+](=O)[O-])cn1CC(=O)c1ccc2c(c1)OCCO2 | nt | nt | nt | nt | nt | 0 | nt | nt
O=c1[nH]c(-c2ccc(O)cc2)nc2scc(-c3cccs3)c12 | nt | 47* | ? | -15 | 1 | nt | 4 | 1%
